Results filed as inconclusive are left out. Active and inactive are the calls of the source. Rule for the calls: active = hit-call score of the fitted dose curve at least 0.9, where 1 is the maximum; inconclusive = response in the unintended direction; inactive = score below 0.9.
tested on: Japanese medaka Retinoid X Receptor beta (RXRb), gene 100125505; assay: ATG_jmRXRb_EcoTox2: Attagene TRANS-FACTORIAL EcoTox-2 HepG2 Assay for Japanese medaka Retinoid X Receptor beta (RXRb)
Method: ATG_EcoTox2 is a cell-based, multiplexed assay created by modifying the existing Attagene TRANS-FACTORIAL system to include a panel of nuclear receptors from some or all the following species: human (Homo sapiens), african clawed frog (Xenopus laevis), rainbow trout (Oncorhynchus mykiss), japanese medaka (Oryzias latipes), and zebrafish (Danio rerio). The ECOTOX2-FACTORIAL format uses HepG2, a human liver cell line, with measurements taken at 24 hours after chemical dosing in a 24-well plate. ATG_jmRXRb_EcoTox2 is one of 29 assay components calculated in the ATG_EcoTox2 assay. It is designed to make measurements of mRNA induction, a form of inducible reporter, as detected with fluorescence intensity signals by Reverse transcription polymerase chain reaction (RT-PCR) and Capillary electrophoresis technology.The assay endpoint ATG_jmRXRb_EcoTox2 was analyzed in the positive analysis fitting direction relative to DMSO as the negative control and baseline of activity. Using a type of inducible reporter, measures of mRNA for gain-of-signal activity can be used to understand the reporter gene at the transcription factor-level as they relate to the gene RXRb. Furthermore, this assay endpoint can be referred to as a primary readout, because this assay has produced multiple assay endpoints where this one serves a reporter gene function. […]
Human liver HepG2 cells are transiently transfected with multiple reporter transcription units (MRTUs) in 6-well plates using FuGene 6 reagent (Roche; 3 ml FuGene/1 mg DNA). […] A major difference between the CIS and TRANS system is that in CIS activities of endogenous TFs are measured, whereas the TRANS assay evaluates changes in activities of exogenous, chimeric NR-Gal4 proteins. […] The fragments were purified using Qiaquick PCR columns (Qiagen), analyzed on an ABI 3130xL genetic analyzer (Applied Biosystems) with peak positions identified by using a set of X-rhodamine (ROX)-labeled MapMarker1000 molecular weight standards (BioVentures). […]

Row | Compound | AC50
1 | [Cl][Sn]([c]1ccccc1)([c]1ccccc1)[c]1ccccc1 | 0.171 µM (active)
2 | CCCCOCN(C(=O)CCl)c1c(CC)cccc1CC | 50 µM (active)
3 | O=C(O)C(F)(F)C(F)(F)C(F)(F)C(F)(F)C(F)(F)C(F)(F)C(F)(F)F | 31.4 µM (active)
